A short description of assay [1]: Quantitative High-Throughput drug screen in 47 multiple myeloma cell lines against the NCATS MIPE library collection: EJM_DSMZ cell viability assay (AID 1918926; further: nearly all actives have a fitted effect of over 30% in size). Summed up: (§1)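 Myeloma cells (500 per well) were exposed to MIPE 4.0 compounds by pin transfer and incubated 48 hours at 37C, 5% CO2. Viability was read as ATP by CellTiter-Glo luminescence, normalised to DMSO (100%) and media-only (0%) wells.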

Assay [2] is described as follows: Quantitative High-Throughput drug screen in 47 multiple myeloma cell lines against the NCATS MIPE library collection: Karpas620_DSMZ cell viability assay (AID 1918959). Further: nearly all actives have a fitted effect of over 30% in size. Summed up: (§2)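 CellTiter-Glo luminescence (ATP) after 48 h compound exposure, 37C/5% CO2; 500 cells/well; MIPE 4.0 approved/investigational drugs pinned in; DMSO = 100%, media only = 0% viability.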

Assay [3] can be described thus: Quantitative High-Throughput drug screen in 47 multiple myeloma cell lines against the NCATS MIPE library collection: KMM1_JCRB cell viability assay (AID 1918960). Further: nearly all actives have a fitted effect of over 30% in size.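 On viability (% of DMSO): 100% = DMSO-treated cells and 0% = medium-only wells.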 Summed up: (§3)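 Here, 48 h treatment with MIPE 4.0 agents at 37 °C preceded an ATP luminescence read. Plating density was 500 cells per well.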
A short description of assay [4]: Quantitative High-Throughput drug screen in 47 multiple myeloma cell lines against the NCATS MIPE library collection: Karpas417_ECACC cell viability assay (AID 1918961). To be noted: Karpas417 myeloma viability, CellTiter-Glo ATP luminescence, 48 h; viability (% of DMSO): at 45.8 µM (top of the series). In outline: as §1
The nature of assay [5]: Quantitative High-Throughput drug screen in 47 multiple myeloma cell lines against the NCATS MIPE library collection: KHM11_PLB cell viability assay (AID 1918962). Further: nearly all actives have a fitted effect of over 35% in size. Summed up:
as §2

Assay [6] can be described thus: Quantitative High-Throughput drug screen in 47 multiple myeloma cell lines against the NCATS MIPE library collection: JIM3_ECACC cell viability assay (AID 1918963; further: nearly all actives have a fitted effect of over 35% in size). In outline: as §2
Assay [7] in a line: Quantitative High-Throughput drug screen in 47 multiple myeloma cell lines against the NCATS MIPE library collection: ARD_JJKsccE7 cell viability assay (AID 1918929). Summed up: as §1
Assay [8] in a line: Quantitative High-Throughput drug screen in 47 multiple myeloma cell lines against the NCATS MIPE library collection: JIM1_ECACC cell viability assay (AID 1918964). In outline:
as §1

Assay [9] can be described thus: Quantitative High-Throughput drug screen in 47 multiple myeloma cell lines against the NCATS MIPE library collection: AMO1_DSMZ cell viability assay (AID 1918927; further: nearly all actives have a fitted effect of over 30% in size). Summed up: as §1
Assay [10] in a line: Quantitative High-Throughput drug screen in 47 multiple myeloma cell lines against the NCATS MIPE library collection: ARP1_JJKsccF8 cell viability assay (AID 1918928; further: nearly all actives have a fitted effect of over 40% in size). In outline:
as §3

Inconclusive results are not listed. Active and inactive are the calls of the source. The call rests on the fitted dose curve; in most records, active means well fitted curve in the direction sought with a large enough effect; inconclusive means small, poorly fitted or top-dose-only effect, or another doubt; inactive means no such curve, though single readings can be large; an effect the other way counts as inactive or inconclusive.
Potency means the concentration at half of the fitted maximal effect.

On to `CCOC(=O)C1=C(N)Oc2ccc(Br)cc2C1C(C#N)C(=O)OCC` (stereo not drawn), for which the Potency in assay [1] was 20.9 µM (active); in assay [2] it was 18.7 µM (active); in assay [3] it was 16.6 µM (active); in assay [4], 8.33 µM (active); in assay [5], 20.9 µM (active); in assay [6] it was 23.5 µM (active).

Regarding `CCCCCN(C)CCC(O)(P(=O)(O)O)P(=O)(O)O`, the Potency result in assay [1], in [7], in assay [2], in [5] and in assay [8] was “inactive” throughout. Moreover, the viability (% of DMSO) in assay [4] is 78.6% (active).

As to `Cn1c(N2CCCCS2(=O)=O)nc(C(=O)NCc2ccc(F)cc2)c(O)c1=O`, the Potency result in assay [1], in assay [3], in assay [5] and in [6] was “inactive” each time.

On to `C[N+](C)(C)CC(=O)O`, for which the Potency entry in [1], in assay [7], in assay [3], in assay [4] and in [5] was “inactive” each time.

For the molecule `O=C(OCC#CCSc1nnc(-c2cccc3ccccc23)o1)c1cc2ccccc2s1`, the Potency in assay [1] was 23.5 µM (active). The Potency result in assay [7], in [2], in assay [3], in [5], in assay [6] and in assay [8] was “inactive” each time.

With `Cc1c(NC(=O)c2ccc(C(C)(C)C)cc2)cccc1-c1cn(C)c(=O)c(Nc2ccc(C(=O)N3CCOCC3)cc2)n1`, the Potency was 18.7 µM (active) in assay [1], 9.35 µM (active) in assay [2] and 6.62 µM (active) in assay [3]. Moreover, the Potency result in assay [5] is “inactive”.

Turning to `CC(C(=O)O)c1ccc(-c2ccccc2)c(F)c1` (stereo not drawn), the Potency in assay [1] is 13.2 µM (active). Also, the Potency entry in [7], in [2], in assay [3] and in assay [8] was “inactive” throughout.

As to `C=C1C(=O)OC(CCCCCCCC)C1C(=O)O` (stereo not drawn), the Potency result in assay [9], in assay [10], in [7], in assay [5] and in assay [8] was “inactive” throughout. Further, the viability (% of DMSO) in assay [4] was 74% (active).

As to `CC1(C)O[C@H]2C[C@@H]3[C@H]4CCC5=CC(=O)C=C[C@]5(C)[C@@]4(F)[C@@H](O)C[C@]3(C)[C@]2(C(=O)CO)O1`, the Potency result in assay [1], in assay [2], in [3], in assay [6] and in [8] was “inactive” in each case. Further, the Potency in assay [7] is 0.0037 µM (active); in [4], 0.0118 µM (active).

Consider `Clc1ccc(-c2nc3sccn3c2C=NOCc2ccc(Cl)c(Cl)c2)cc1`, for which the Potency entry in assay [9], in assay [10], in [2], in assay [3], in [4] and in [5] was “inactive” each time.

In the case of `Cc1ccc(C(C)(O)c2nc3ccccc3s2)c(C)c1` (stereo not drawn), the Potency in assay [9] was 20.9 µM (active). Further, the Potency entry in [10], in [7], in assay [2], in assay [3], in assay [4] and in [6] was “inactive” in each case.

As to `CN(C[C@@H]1COCCO1)S(=O)(=O)Nc1ccc2ccc3ncc(-c4cnn(C)c4)cc3c(=O)c2c1`, the Potency was 2.96 µM (active) in assay [1], 1.48 µM (active) in [3] and 0.743 µM (active) in [5].

`COc1ccc(-c2coc3cc(O)cc(O)c3c2=O)cc1`: the Potency result in assay [10] and in assay [6] was “inactive” in each case. Further, in [2], the Potency was 18.7 µM (active).

Regarding `O=C(O)c1c(Cl)c(Cl)c(Cl)c(Cl)c1-c1c2cc(I)c(=O)c(I)c-2oc2c(I)c(O)c(I)cc12`, the Potency is 13.2 µM (active) in assay [9]; 8.33 µM (active) in assay [7]; 14.8 µM (active) in [2]; 7.43 µM (active) in [6]; 2.35 µM (active) in assay [8].

Take `Clc1ccc(CCC(Cn2ccnc2)Sc2c(Cl)cccc2Cl)cc1` (stereo not drawn): the values for the Potency in assay [9], in [7] and in assay [2] were 14.8 µM (active), 13.2 µM (active) and 18.7 µM (active), respectively.

On to `NC(=O)NN=Cc1ccc([N+](=O)[O-])o1`, for which the Potency is 10.5 µM (active) in assay [9] and 18.7 µM (active) in assay [2].

With `O=C1NC(=O)C(=Cc2ccc3nccnc3c2)S1`, the Potency is 10.2 µM (active) in [10], 3.63 µM (active) in [2], 2.04 µM (active) in assay [3] and 10.2 µM (active) in assay [6].

As for `O=c1c(O)c(-c2ccc(O)cc2)oc2cc(O)cc(O)c12`, the Potency in [9] was 9.35 µM (active); in assay [7] it was 13.2 µM (active); in assay [2], 18.7 µM (active); in [3] it was 16.6 µM (active); in assay [4], 16.6 µM (active).

Consider `CC(=O)Oc1cc2c(s1)CCN(C(C(=O)C1CC1)c1ccccc1F)C2` (stereo not drawn), for which the Potency in [10] is 1.32 µM (active); in assay [2], 1.18 µM (active).

In the case of `Cc1nnc(C(C)C)n1C1C[C@H]2CC[C@@H](C1)N2CC[C@H](NC(=O)C1CCC(F)(F)CC1)c1ccccc1` (stereo partly drawn), the Potency entry in assay [9], in assay [10] and in assay [6] was “inactive” throughout.

On to `N#Cc1ccc(NC(=O)Nc2ccccc2Br)c2n[nH]nc12`, for which the Potency entry in assay [10] was “inactive”. For the same molecule, the Potency is 10.5 µM (active) in [7], 13.2 µM (active) in [2], 20.9 µM (active) in assay [3] and 8.33 µM (active) in [8].

For the molecule `CC(C)C(=O)Nc1ncc(-c2cc(C(F)F)nn2-c2c(Cl)cccc2Cl)s1`, the Potency in [9] was 8.33 µM (active); in assay [7], 20.9 µM (active); in [3] it was 16.6 µM (active); in assay [8], 10.5 µM (active).

For `COc1cccc2c1CCCC2CCCN1CCN(C2CCCCC2)CC1` (stereo not drawn), the Potency is 18.7 µM (active) in assay [10]; 18.7 µM (active) in [2]; 18.7 µM (active) in [3]; 18.7 µM (active) in [5]; 23.5 µM (active) in assay [6].

Regarding `CO[C@@H](C(=O)N1Cc2[nH]nc(NC(=O)c3ccc(N4CCN(C)CC4)cc3)c2C1)c1ccccc1`, the Potency is 4.69 µM (active) in assay [9]; 26.4 µM (active) in [7]; 7.43 µM (active) in [3]; 10.5 µM (active) in assay [5]; 4.69 µM (active) in [6]; 16.6 µM (active) in assay [8].

The values above are taken from PubChem BioAssay (NCATS).
